Assay results published in PubChem BioAssay AID590 (National Center for Advancing Translational Sciences (NCATS), 2007).
Among all 59,000 compounds or so, about 6,500 (11%) were called active. Not shown: some 15% with an inconclusive outcome. Cut-off read from the data, not from the text of the source: active = max dye-equivalent concentration above about 10 nM; inconclusive = mostly about 1.1 nM to 9.6 nM; inactive = weaker than that. The list comes from a sample in which actives are over-represented; it also holds similar structures and randomly drawn compounds.

Assay: qHTS Assay for Spectroscopic Profiling in A350 Spectral Region
Details: Compound autofluorescence, 340/450 nm, Alexa 350 dye-equivalents; stronger effect = higher value

Max dye-equivalent concentration, inactive:
CCOC(=O)N1CCN(CC(=O)Nc2cc(C)nn2-c2nc3ccccc3s2)CC1
Cc1ccccc1NC(=O)Cc1nnc(SCC(=O)N2CCN(c3ccccc3)CC2)n1C
O=C(c1ccco1)N1CCC[C@@]2(CCN(Cc3nccs3)C2)C1
N#Cc1ccccc1-n1c(N)c(C(=O)N2CCCC2)sc1=S
Cc1ccsc1C(=O)OCC(=O)c1cc2ccccc2o1
Cc1ccc(C)c(NS(=O)(=O)c2cc(Br)cnc2N)c1
COc1ccc(-c2nn(-c3ccccc3)cc2C(=O)Nc2nc(CC(C)=O)ns2)cc1
Cc1nc2nc3c(cn2n1)C(=O)CC(c1ccccc1)C3 (configuration not stated)
CCCCCCn1c(CN2CCCC(C)C2)nc2c1c(=O)n(C)c(=O)n2C (configuration not stated)
CC(=O)NC(C)c1nc2ccccc2n1Cc1ccccc1F (configuration not stated)
O=C(CSc1nnc2scc(-c3ccc(F)cc3)n12)NCc1ccco1
Cn1nc(-c2ccc(N3CCOCC3)c(NC(=O)c3ccccc3)c2)c2ccccc2c1=O
CCC(C)(C)n1nnnc1C(c1cccs1)N1CCN(Cc2ccccc2)CC1 (configuration not stated)
CCCC(CCC(=O)OC)(C(=O)OCC)c1csc(N)n1 (configuration not stated)
O=C(Nc1cccc(NC(=O)N2CCN(c3ccccc3)CC2)c1)N1CCN(c2ccccc2)CC1
O=C(O)/C(=C/c1c(C(=O)O)[nH]c2cc(Cl)cc(Cl)c12)c1ccccc1
CCC(=O)Nc1ccc2c(c1)nc(CCN1CCN(C)CC1)n2C
C=CCn1c(SCc2nnc(-c3ccccc3)o2)nnc1C(O)c1ccccc1 (configuration not stated)
Cc1nn(-c2ccccc2)c(C)c1C(=O)OCC(=O)NC(=O)NC1CCCCC1
O=C(Nc1ccc2c(c1)OCCO2)c1ccncc1
Cc1nnc(N(Cc2ccco2)C(=O)c2ccno2)s1
CCN(CC)C(=O)c1sc(NC(=O)c2ccco2)c(C#N)c1C
Cc1ccc2nc(S(=O)(=O)O)[nH]c2c1
CC(=O)N1CCN(C(=O)Nc2cccc(C(F)(F)F)c2)CC1
COCc1nc2ccccc2n1Cc1ccccc1Br
CCOC(=O)c1c(C)oc2ccc(OCC(=O)N(CC)CC)cc12
O=C(Oc1ccc2c(c1)CCC2)N1CCOCC1
CCc1cc2c(=O)c(-c3ccon3)c(N)oc2cc1OC
COC(=O)c1ccccc1NC(=O)c1cncc(Br)c1
COC(=O)[C@H](C)NC(=O)Nc1ccc(OC(F)(F)F)cc1
COc1ccc(S(=O)(=O)NC(CC(=O)NCc2ccccc2OC)c2ccco2)cc1 (configuration not stated)
COc1ccc(CCNC(=O)CSc2nnc(-c3cccc(F)c3)o2)cc1OC
CCCn1c(SCC(=O)Nc2cccc(C(=O)OCC)c2)nnc1-c1ccoc1C
O=C(CSc1nnc(Cc2ccccc2)n1-c1ccccc1)N1CCOCC1
CCCOP(=O)(c1ccc(N(C)C)cc1)C(O)c1cc(OC)c(OC)c(OC)c1 (configuration not stated)
O=C(NCc1cccnc1)c1cn(-c2ccccc2)nc1-c1cccs1
COCCCNC(=O)Cn1cc(C(=O)C2CC2)c2ccccc21
COc1ccc(N2C(=O)CCC(C(=O)Nc3ccccn3)C2c2ccc(OC)c(OC)c2)cc1 (configuration not stated)
CC(C)(C)c1csc(NC2=NS(=O)(=O)c3ccccc32)n1
O=C(Nc1c(-c2ccccc2)nc2c(Br)cc(Br)cn12)c1ccco1
NC(=O)C1(N2CCCCC2)CCN(C(=O)c2ccc(C#Cc3ccccc3)o2)CC1
CC(CCO)Nc1nc2c([nH]1)c(=O)n(C)c(=O)n2C (configuration not stated)
CCCS(=O)(=O)N1CCC(C(=O)NCCc2ccc(OC)c(OC)c2)CC1
CCCCC(=O)N1CC2(C)CN(C(=O)CCCC)CC(C)(C1)C2=O
Cc1ccc(N2CCN(c3ccc(C)cc3)C2c2ccccn2)cc1
CCC(Oc1ccccc1)C(=O)NCc1cccnc1 (configuration not stated)
O=C(Nc1cccc(F)c1)N1CCC2(CC1)CCN(S(=O)(=O)c1ccccc1)CC2
O=C(c1ccncc1)N1CCC2(CCCN(C(c3ccccc3)c3ccccc3)C2)CC1
N#Cc1cccc(-c2ccc3ncnc(NCc4cccs4)c3c2)c1
Nc1ccc2c3c(cccc13)C(=O)NC2=O
CC(=NCc1ccc2c(c1)OCO2)C1=C(O)c2ccccc2C1=O
CCOC(=O)c1c(C)c(C(=O)NCCc2ccc(S(N)(=O)=O)cc2)c(C)n1CC
Cc1cc(C)c2[nH]c(=O)c(C(c3nnnn3Cc3ccc4c(c3)OCO4)N3CCCC3)cc2c1 (configuration not stated)
COc1ccc(NC(=O)N2CC3(CCN(C(=O)c4cccn4C)CC3)C2)cc1
Cc1ccc(C(=O)O)cc1S(=O)(=O)NCC1CCCO1 (configuration not stated)

Max dye-equivalent concentration, active:
Fc1ccc2[nH]c3c(N4CCSCC4)ncnc3c2c1 13 nM
COc1cccc(Cn2c(=O)c(CCc3ccccc3)nc3cnc(N(C)C)nc32)c1 31 nM
COc1ccc(CCn2c(-c3ccco3)nc3nc4ccccc4nc32)cc1OC 11 nM
COc1ccc(S(=O)(=O)N2CCN(c3ncnc4c(-c5ccccc5)nsc34)CC2)cc1 120 nM
O=C1CC(c2cccc(Br)c2)C2=C(CCCC2=O)N1 (configuration not stated) 44 nM
O=C(Nc1ccc(-c2nnc(-c3ccccc3)o2)cc1)c1ccc(Br)o1 68 nM
O=C(NC1CCCCC1)c1ccc2c(=O)n(CC3CCCO3)c(=O)[nH]c2c1 (configuration not stated) 15 nM
Cc1cc(C)c2c(n1)nn1c(N3CCN(c4cccc(Cl)c4)CC3)cc(C)nc21 110 nM
Cn1c(/C(C#N)=C2/CCCCCN2)nc2ccccc21 23 nM
FC(F)(F)c1cc(-c2cccs2)nc(NCc2ccco2)n1 16 nM
COc1ccc2[nH]c3ccc(OC)cc3c2c1 150 nM
CCC(c1nnnn1Cc1ccccc1)N(Cc1cc2cc(OC)ccc2[nH]c1=O)CC1CCCO1 (configuration not stated) 32 nM
